Data as given in PubChem BioAssay (Tox21).
Records with an inconclusive call do not appear. The source made the active and inactive calls. Unless noted, calls come from the whole dose curve; as a rule, active = well fitted curve in the direction sought with a large enough effect in the repeat runs; inconclusive = weak or mixed curves; inactive = no such curve, though single readings can be large; an effect the other way counts as inactive or inconclusive.

Tests used:
[1] = qHTS assay for small molecule agonists of the p53 signaling pathway (AID 651631; calls by dose curve; note: nearly all actives have a fitted effect of over 15% in size); details: HCT-116 p53RE-bla reporter, beta-lactamase FRET ratio, 16 h; series mostly up to 73.3 µM
Summary of the method: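 p53RE-bla HCT-116 cells; compounds 16 h, 37 °C; LiveBLAzer B/G FRET substrate 2 h RT; fluorescence intensity read-out, qHTS format.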

[2] = qHTS assay for small molecules that induce genotoxicity in human embryonic kidney cells expressing luciferase-tagged ATAD5 (AID 651632); details: HEK293T ATAD5-luciferase induction, 16 h; series mostly up to 83.3 µM; note: nearly all actives have a fitted effect of over 15% in size
Summary of the method: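 Increased luciferase signal from ATAD5-tagged reporter cells indicates DNA-damage-driven ATAD5 induction. HEK293T cells are treated for 16 hr at 37C before detection with Amplite.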

[3] = qHTS assay for small molecule agonists of the p53 signaling pathway - cell viability (AID 651633; calls by dose curve; note: nearly all actives have a fitted effect of over 30% in size); details: p53RE-bla HCT-116 viability, ATP luminescence, 16 h; series mostly up to 83.3 µM
Summary of the method: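 Viability counter-read: CellTiter-Glo luminescence (30 min, room temperature) in the same p53RE-bla plates. These plates had been exposed to compounds for 16 h at 37 C.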

[4] = qHTS assay for small molecules that induce genotoxicity in human embryonic kidney cells expressing luciferase-tagged ATAD5 - cell viability (AID 651634; calls by dose curve; note: nearly all actives have a fitted effect of over 25% in size); details: HEK293T ATAD5-luc cells viability, CellTiter-Fluor, 15.5 h; series mostly up to 83.3 µM
Summary of the method: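 Cytotoxicity counterscreen in HEK293T cells bearing an ATAD5-luciferase reporter: live-cell protease activity measured by CellTiter-Fluor fluorescence after 15.5 hr compound exposure.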

[5] = qHTS assay to test for compound auto fluorescence at 590 nm (red) in HepG2 cells (AID 720674); details: HepG2 autofluorescence, red 540/590 nm, 1 h; series mostly up to 91.3 µM
Summary of the method: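 1 hr compound incubation on HepG2 cells, 37 C, 5% CO2; plate read ex 540 nm / em 590 nm; intensities reported as Rose Bengal sodium equivalents.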

[6] = qHTS assay to test for compound auto fluorescence at 535 nm (green) in HepG2 cells (AID 720675); details: green autofluorescence 485/535 nm, 1 h; series mostly up to 91.3 µM
[7] = qHTS assay to test for compound auto fluorescence at 460 nm (blue) in HEK293 cells (AID 720678); details: blue autofluorescence 405/460 nm; series mostly up to 91.3 µM
Summary of the method: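 Blue read-out at excitation 405 nm and emission 460 nm follows overnight compound exposure of HEK293 cells at 37C in 5% CO2. Activity is given as auto fluorescence equivalency to triamterene.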

[8] = qHTS assay to test for compound auto fluorescence at 590 nm (red) in HEK293 cells (AID 720679); details: red autofluorescence 540/590 nm; series mostly up to 91.3 µM
Summary of the method: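 Red channel, Ex/Em 540/590nm; signal expressed as equivalency to Rose Bengal sodium. HEK293, 2,000 cells/well, 10% dialyzed FBS; 23 nL compound pinned after 4-5 hr attachment; overnight 37C/5% CO2 before reading.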

[9] = qHTS assay to test for compound auto fluorescence at 535 nm (green) in HEK293 cells (AID 720680); details: green autofluorescence 485/535 nm; series mostly up to 91.3 µM
[10] = qHTS assay to test for compound auto fluorescence at 460 nm (blue) in HEK293 cell free culture (AID 720681); details: cell-free medium, autofluorescence 405/460 nm (blue); series mostly up to 91.3 µM
Summary of the method: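 Blue fluorescence (Ex 405/Em 460 nm, triamterene-equivalent) was read immediately after pin transfer of compound or DMSO into medium (DMEM, 10% FBS) without cells.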

[11] = qHTS assay to test for compound auto fluorescence at 535 nm (green) in HEK293 cell free culture (AID 720682); details: cell-free medium, green autofluorescence 485/535 nm, active compounds read high; series mostly up to 91.3 µM
Summary of the method: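 Cell-free medium (DMEM, 10% FBS) receives compound or DMSO by pintool. Plate read directly at Ex 485/Em 535 nm. Signal converted to fluorescein equivalency.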

[12] = qHTS assay to test for compound auto fluorescence at 590 nm (red) in HEK293 cell free culture (AID 720683); details: cell-free medium autofluorescence, Ex540/Em590 red; series mostly up to 91.3 µM
Summary of the method: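 Red-channel autofluorescence of compounds in culture medium (DMEM, 10% FBS), no cells, measured at 540/590 nm. Rose Bengal sodium is the reference fluorophore for equivalence.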

[13] = qHTS assay to test for compound auto fluorescence at 590 nm (red) in HepG2 cell free culture (AID 720684); details: cell-free medium autofluorescence, red 540/590 nm; series mostly up to 91.3 µM
Summary of the method: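 Plate contents were MEM with 10% FBS plus test compound or DMSO, no cells. Fluorescence was recorded with 540 nm excitation and 590 nm emission.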

[14] = qHTS assay to test for compound auto fluorescence at 460 nm (blue) in HepG2 cell free culture (AID 720685); details: Cell-free culture medium, blue autofluorescence 405/460 nm; series mostly up to 91.3 µM
Summary of the method: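 Compound (23 nL) or DMSO pinned into cell-free MEM with 10% FBS; blue fluorescence read at 405/460 nm excitation/emission, expressed as auto-fluorescence equivalency to triamterene.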

[15] = qHTS assay to test for compound auto fluorescence at 535 nm (green) in HepG2 cell free culture (AID 720686); details: Cell-free medium, green autofluorescence 485/535 nm; series mostly up to 91.3 µM
[16] = qHTS assay to test for compound auto fluorescence at 460 nm (blue) in HepG2 cells (AID 720687); details: autofluorescence 405/460 nm, 1 h; series mostly up to 91.3 µM
Summary of the method: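 Blue-channel autofluorescence (Ex/Em 405/460 nm, triamterene-equivalent) was measured after 1 hr compound exposure at 37 C, 5% CO2. Cells were HepG2, plated overnight at 37 C in MEM plus 10% FBS.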

[17] = target: Glucocorticoid receptor (Homo sapiens) (UniProt P04150); assay: qHTS assay to identify small molecule agonists of the glucocorticoid receptor (GR) signaling pathway (AID 720691; active = well fitted activation curve with a large enough effect in the signal ratio in the repeat runs, not every such curve was filed as active; the % refers to the signal ratio); details: GR-bla HeLa, beta-lactamase reporter ratio, 18 h; series mostly up to 62.4 µM
Summary of the method: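 Agonist mode in a HeLa line carrying a GRE-controlled beta-lactamase reporter. Compounds act for 18 h at 37 C before a 2 h room-temperature FRET substrate step and fluorescence reading.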

[18] = qHTS assay for small molecule disruptors of the mitochondrial membrane potential - cell viability (AID 720634; calls by dose curve;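 note: human HepG2 liver cancer cells; nearly all actives have a fitted effect of over 20% in size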); details: HepG2 viability, ATP luminescence (CellTiter-Glo), 1 h; series mostly up to 83.2 µM
Summary of the method: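 After overnight attachment at 37 C, HepG2 cells received compound or DMSO vehicle for 1 hr. Viability is then taken from ATP-driven luminescence following a 30 min room-temperature CellTiter-Glo step.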

[19] = target: Glucocorticoid receptor (Homo sapiens) (UniProt P04150); assay: qHTS assay to identify small molecule antagonists of the glucocorticoid receptor (GR) signaling pathway (AID 720692; active = well fitted inhibition curve with a large enough effect in the signal ratio in the repeat runs, not every such curve was filed as active; the % refers to the signal ratio); details: GR-bla HeLa, beta-lactamase FRET ratio, dexamethasone-stimulated, 18 h; series mostly up to 58.5 µM
Summary of the method: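 Cells plated, rested 4 h at 37 C/5% CO2; compounds in DMSO pin-transferred; dexamethasone added to 5 nM final; 18 h at 37 C; B/G FRET substrate added, 2 h room temperature; fluorescence measured.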

[20] = qHTS assay for small molecule disruptors of the mitochondrial membrane potential (AID 720635); details: HepG2 mitochondrial membrane potential, Mito-MPS dye ratio; series mostly up to 83.2 µM
Summary of the method: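 Mitochondrial membrane potential tracked with Mito-MPS dye, red aggregates (ex 540/em 590 nm) against green monomers (ex 490/em 535 nm). Compound treatment 1 hr at 37C, dye 30 min in HepG2.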
% is set by controls: 0 for no effect and ±100 for the full control effect.

Glucocorticoid receptor (Homo sapiens), sequence (P04150 whole entry, looked up): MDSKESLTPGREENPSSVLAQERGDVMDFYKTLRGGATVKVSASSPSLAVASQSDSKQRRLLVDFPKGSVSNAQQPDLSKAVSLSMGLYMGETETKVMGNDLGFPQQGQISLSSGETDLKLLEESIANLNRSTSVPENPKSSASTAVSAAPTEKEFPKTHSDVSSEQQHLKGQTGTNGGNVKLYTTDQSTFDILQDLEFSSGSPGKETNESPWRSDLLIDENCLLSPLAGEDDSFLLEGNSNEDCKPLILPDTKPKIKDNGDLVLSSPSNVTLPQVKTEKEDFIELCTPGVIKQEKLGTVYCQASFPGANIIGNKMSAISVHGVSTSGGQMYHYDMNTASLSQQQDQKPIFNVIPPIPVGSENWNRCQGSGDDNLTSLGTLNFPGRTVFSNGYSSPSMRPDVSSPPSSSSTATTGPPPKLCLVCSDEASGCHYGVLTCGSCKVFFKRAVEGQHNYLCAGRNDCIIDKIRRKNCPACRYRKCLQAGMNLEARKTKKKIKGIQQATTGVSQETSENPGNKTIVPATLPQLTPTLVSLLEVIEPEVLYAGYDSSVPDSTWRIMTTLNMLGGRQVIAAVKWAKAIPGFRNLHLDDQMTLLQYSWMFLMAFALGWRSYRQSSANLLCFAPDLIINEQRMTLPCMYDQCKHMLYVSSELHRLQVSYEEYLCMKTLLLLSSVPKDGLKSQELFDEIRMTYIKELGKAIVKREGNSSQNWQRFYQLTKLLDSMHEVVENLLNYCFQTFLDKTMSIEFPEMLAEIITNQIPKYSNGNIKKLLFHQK

Brc1ccc(-c2ccccc2)cc1
inactive: outcome [1] | Potency [2] | outcome [3] | Potency [4] | outcome [5] | outcome [6] | outcome [7] | outcome [8] | outcome [9] | outcome [10] | outcome [11] | outcome [12] | outcome [13] | outcome [14] | outcome [15] | outcome [16] | Potency [17]

CCCCCCOC(=O)CC
inactive: outcome [1] | Potency [2] | outcome [3] | Potency [4] | outcome [18] | outcome [5] | outcome [6] | outcome [7] | outcome [9] | outcome [12] | outcome [14] | outcome [15] | outcome [16] | Potency [17] | outcome [19]

FC(F)(F)c1ccccc1-n1ccnc1
inactive: outcome [1] | Potency [2] | outcome [3] | Potency [4] | outcome [18] | outcome [5] | outcome [6] | outcome [8] | outcome [9] | outcome [10] | outcome [11] | outcome [12] | outcome [13] | outcome [14] | outcome [15] | outcome [16] | Potency [17] | outcome [19]

Cc1cc(Cl)c(C)cc1Cl
inactive: outcome [1] | outcome [3] | Potency [4] | outcome [18] | outcome [5] | outcome [6] | outcome [7] | outcome [9] | outcome [10] | outcome [11] | outcome [12] | outcome [13] | outcome [14] | outcome [15] | outcome [16] | outcome [19]

O=C(NCCN1CCOCC1)c1ccc(Cl)cc1
inactive: outcome [1] | outcome [3] | Potency [4] | outcome [18] | outcome [5] | outcome [6] | outcome [7] | outcome [8] | outcome [9] | outcome [11] | outcome [12] | outcome [13] | outcome [14] | outcome [15] | outcome [16]

CCN1CCc2nc(N)oc2CC1
inactive: outcome [1] | outcome [3] | Potency [4] | outcome [18] | Potency [20] | outcome [5] | outcome [6] | outcome [7] | outcome [9] | outcome [11] | outcome [12] | outcome [13] | outcome [14] | outcome [15] | outcome [16] | Potency [17] | outcome [19]

O=C1CCCC(=O)O1
inactive: outcome [1] | outcome [3] | Potency [4] | outcome [18] | Potency [20] | outcome [5] | outcome [6] | outcome [7] | outcome [8] | outcome [9] | outcome [10] | outcome [12] | outcome [13] | outcome [14] | outcome [16]

O=C(CCNNC(=O)c1ccncc1)NCc1ccccc1
inactive: outcome [1] | outcome [3] | Potency [4] | outcome [18] | Potency [20] | outcome [5] | outcome [6] | outcome [8] | outcome [9] | outcome [10] | outcome [11] | outcome [12] | outcome [13] | outcome [14] | outcome [16] | outcome [19]

Nc1nnc(-c2cccc(Cl)c2Cl)c(N)n1
inactive: outcome [1] | Potency [2] | outcome [3] | Potency [4] | outcome [5] | outcome [6] | outcome [8] | outcome [9] | outcome [10] | outcome [11] | outcome [12] | outcome [13] | outcome [14] | outcome [15] | outcome [16]

CCOc1cc([N+](=O)[O-])c(OCC)cc1N1CCOCC1
inactive: outcome [1] | Potency [2] | outcome [3] | outcome [18] | outcome [5] | outcome [6] | outcome [7] | outcome [8] | outcome [9] | outcome [10] | outcome [11] | outcome [12] | outcome [13] | outcome [14] | outcome [16] | Potency [17]

C[C@H](N)[C@H](O)c1cccc(O)c1
inactive: outcome [1] | outcome [3] | Potency [4] | outcome [18] | fluorescence, relative to Rose Bengal [5] 0.285% [at 18.6 µM] | fluorescence, % of fluorescein control [6] 0.0051% [at 18.6 µM] | fluorescence, % of triamterene [7] 2.14% [at 18.6 µM] | fluorescence, % of fluorescent control [8] -0.0013% [at 18.6 µM] | fluorescence, % of fluorescein [9] 0.0113% [at 18.6 µM] | fluorescence, % of fluorescent control [10] 2.08% [at 18.6 µM] | fluorescence, % of fluorescent control [12] 0.0224% [at 18.6 µM] | fluorescence, % of Rose Bengal [13] -0.249% [at 18.6 µM] | fluorescence, % of fluorescent control [14] 1.92% [at 18.6 µM] | fluorescence, % of fluorescein control [15] 0.027% [at 18.6 µM] | fluorescence, % of fluorescent control [16] 1.56% [at 18.6 µM] | Potency [17] | outcome [19]

CC(COC(C)(C)C)OCCCO (centres undefined)
inactive: outcome [1] | outcome [3] | Potency [4] | outcome [18] | Potency [20] | outcome [5] | outcome [6] | outcome [7] | outcome [8] | outcome [9] | outcome [10] | outcome [11] | outcome [12] | outcome [13] | outcome [14] | outcome [15] | outcome [16]

CC(C)(C)c1n[nH]c(=S)n(N)c1=O
inactive: outcome [1] | outcome [3] | Potency [4] | outcome [18] | Potency [20] | outcome [5] | outcome [6] | outcome [7] | outcome [8] | outcome [9] | outcome [10] | outcome [11] | outcome [12] | outcome [13] | outcome [14] | outcome [15] | outcome [16] | outcome [19]

CCC(C=O)CC
inactive: outcome [1] | outcome [3] | Potency [4] | outcome [18] | outcome [5] | outcome [6] | outcome [7] | outcome [8] | outcome [9] | outcome [10] | outcome [11] | outcome [12] | outcome [13] | outcome [14] | outcome [15] | outcome [16] | Potency [17]
